# Results taken from article PMC7862700, “An all-to-all approach to the identification of sequence-specific readers for epigenetic DNA modifications on cytosine”.
# Experiments:
# Assay in all cases: DAPPL (digital affinity profiling via proximity ligation, sequencing); 10 mM Tris-HCl pH 7.5, 50 mM NaCl, 1 mM DTT, 4% glycerol, room temperature, 30 min; GST-TFs on glutathione beads, 16-mer random dsDNA library, 0.1% formaldehyde crosslink after washing; high values mean tight binding
# [1] = target: T1, FLI1 (Homo sapiens, UniProt Q01543 1-452); conditions: protein: recombinant; tags: N-terminal GST; dsDNA, one strand shown
# T1 sequence: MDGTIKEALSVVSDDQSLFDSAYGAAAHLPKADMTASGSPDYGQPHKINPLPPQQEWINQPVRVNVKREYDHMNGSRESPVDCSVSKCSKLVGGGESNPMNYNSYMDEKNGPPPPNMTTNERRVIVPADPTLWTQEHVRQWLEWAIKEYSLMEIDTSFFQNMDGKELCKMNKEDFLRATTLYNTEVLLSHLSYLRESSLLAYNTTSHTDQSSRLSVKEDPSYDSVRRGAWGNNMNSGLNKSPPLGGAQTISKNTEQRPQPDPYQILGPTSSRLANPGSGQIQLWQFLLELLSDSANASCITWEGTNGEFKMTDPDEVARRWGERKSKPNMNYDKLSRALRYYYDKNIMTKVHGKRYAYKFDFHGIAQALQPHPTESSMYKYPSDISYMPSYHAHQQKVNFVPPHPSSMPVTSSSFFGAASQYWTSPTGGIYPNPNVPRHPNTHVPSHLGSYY
# Outline: (§1)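 Yeast served to express human transcription factors as GST fusions, which were then captured on glutathione beads and labelled with DNA barcodes. Pooled with a tag-only sample, they were incubated with 200 nmole of a 16-mer random double-stranded DNA library for 30 min at room temperature in Tris/NaCl/DTT/glycerol buffer, washed, crosslinked with 0.1% formaldehyde, ligated by proximity, amplified by PCR and sequenced. Dividing each hexamer's read frequency for a factor by its frequency for the tag-only sample gives the binding signal.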
# [2] = target: T2, GABPA (Homo sapiens, UniProt Q06546 1-454); conditions: protein: recombinant; tags: N-terminal GST; dsDNA, one strand shown
# T2 sequence: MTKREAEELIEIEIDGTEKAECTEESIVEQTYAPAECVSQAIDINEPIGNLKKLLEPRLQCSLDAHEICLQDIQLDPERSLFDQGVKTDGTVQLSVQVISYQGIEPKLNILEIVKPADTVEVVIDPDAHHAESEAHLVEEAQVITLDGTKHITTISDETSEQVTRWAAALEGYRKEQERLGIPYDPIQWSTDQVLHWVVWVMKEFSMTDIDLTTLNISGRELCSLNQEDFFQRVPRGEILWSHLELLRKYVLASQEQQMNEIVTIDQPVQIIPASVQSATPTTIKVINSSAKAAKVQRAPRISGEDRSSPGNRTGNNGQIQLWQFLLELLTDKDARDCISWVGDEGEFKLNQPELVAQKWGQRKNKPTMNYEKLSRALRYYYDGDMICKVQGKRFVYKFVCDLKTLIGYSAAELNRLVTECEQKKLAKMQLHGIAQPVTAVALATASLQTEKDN
# Outline: as §1
# [3] = target: T3, ERG (Homo sapiens, UniProt P11308 1-479); conditions: protein: recombinant; tags: N-terminal GST; dsDNA, one strand shown
# T3 sequence: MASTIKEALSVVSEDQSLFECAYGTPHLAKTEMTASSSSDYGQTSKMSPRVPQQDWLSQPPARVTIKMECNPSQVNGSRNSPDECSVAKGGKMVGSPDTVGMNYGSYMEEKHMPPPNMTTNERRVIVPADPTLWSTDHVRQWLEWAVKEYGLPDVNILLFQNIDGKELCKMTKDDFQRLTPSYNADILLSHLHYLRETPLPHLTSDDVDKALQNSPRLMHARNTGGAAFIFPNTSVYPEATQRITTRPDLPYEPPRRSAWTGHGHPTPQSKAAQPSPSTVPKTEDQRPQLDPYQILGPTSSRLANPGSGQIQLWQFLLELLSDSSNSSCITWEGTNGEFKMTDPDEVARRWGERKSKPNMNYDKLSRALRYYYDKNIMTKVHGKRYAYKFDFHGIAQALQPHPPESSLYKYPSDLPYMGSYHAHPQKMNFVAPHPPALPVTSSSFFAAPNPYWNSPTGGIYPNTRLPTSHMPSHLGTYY
# Outline: as §1
# [4] = target: ELF1 (Homo sapiens, UniProt P32519 1-619); conditions: protein: recombinant; tags: N-terminal GST; dsDNA, one strand shown
# Sequence of ELF1 (P32519 whole entry): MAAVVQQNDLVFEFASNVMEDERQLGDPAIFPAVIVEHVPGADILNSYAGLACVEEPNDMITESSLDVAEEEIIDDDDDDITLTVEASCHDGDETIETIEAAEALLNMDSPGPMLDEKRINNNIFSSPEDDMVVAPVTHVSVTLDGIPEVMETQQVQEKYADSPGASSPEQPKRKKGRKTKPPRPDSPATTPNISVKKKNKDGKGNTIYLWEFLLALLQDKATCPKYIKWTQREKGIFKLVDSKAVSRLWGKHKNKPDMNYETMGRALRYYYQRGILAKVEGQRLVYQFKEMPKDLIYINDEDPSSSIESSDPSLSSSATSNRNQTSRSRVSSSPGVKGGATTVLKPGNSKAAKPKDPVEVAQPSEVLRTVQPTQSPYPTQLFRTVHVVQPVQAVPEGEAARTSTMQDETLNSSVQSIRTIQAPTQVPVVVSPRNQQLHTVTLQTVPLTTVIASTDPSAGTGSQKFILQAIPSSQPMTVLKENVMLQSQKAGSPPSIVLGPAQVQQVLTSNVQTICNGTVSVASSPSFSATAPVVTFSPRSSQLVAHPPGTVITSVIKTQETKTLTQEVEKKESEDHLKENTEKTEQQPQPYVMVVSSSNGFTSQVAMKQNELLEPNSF
# Outline: as §1
# [5] = target: T4, EHF (Homo sapiens, UniProt Q9NZC4 1-300); conditions: protein: recombinant; tags: N-terminal GST; dsDNA, one strand shown
# T4 sequence: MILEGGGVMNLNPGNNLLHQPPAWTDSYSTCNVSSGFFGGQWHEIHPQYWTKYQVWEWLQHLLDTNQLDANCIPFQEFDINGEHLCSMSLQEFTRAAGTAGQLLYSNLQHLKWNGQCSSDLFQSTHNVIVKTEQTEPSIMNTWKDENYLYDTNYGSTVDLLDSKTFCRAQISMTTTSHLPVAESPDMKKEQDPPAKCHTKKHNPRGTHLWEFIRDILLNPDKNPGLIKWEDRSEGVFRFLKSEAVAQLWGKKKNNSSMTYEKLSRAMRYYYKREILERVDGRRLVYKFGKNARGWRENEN
# Outline: as §1
# [6] = target: SPI1 (Homo sapiens, UniProt P17947 1-270); conditions: protein: recombinant; tags: N-terminal GST; dsDNA, one strand shown
# Outline: as §1
# [7] = target: SPIB (Homo sapiens, UniProt Q01892 1-262); conditions: protein: recombinant; tags: N-terminal GST; dsDNA, one strand shown
# Sequence of SPIB (Q01892 whole entry): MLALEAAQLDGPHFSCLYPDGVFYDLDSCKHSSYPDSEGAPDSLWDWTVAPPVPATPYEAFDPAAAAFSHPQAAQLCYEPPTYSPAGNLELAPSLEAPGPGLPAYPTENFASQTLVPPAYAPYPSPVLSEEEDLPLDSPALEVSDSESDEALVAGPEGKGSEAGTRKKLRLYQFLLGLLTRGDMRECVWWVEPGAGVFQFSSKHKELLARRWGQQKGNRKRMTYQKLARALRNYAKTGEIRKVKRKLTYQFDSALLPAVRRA
# Outline: as §1
# [8] = target: T5, ELK3 (Homo sapiens, UniProt P41970 1-407); conditions: protein: recombinant; tags: N-terminal GST; dsDNA, one strand shown
# T5 sequence: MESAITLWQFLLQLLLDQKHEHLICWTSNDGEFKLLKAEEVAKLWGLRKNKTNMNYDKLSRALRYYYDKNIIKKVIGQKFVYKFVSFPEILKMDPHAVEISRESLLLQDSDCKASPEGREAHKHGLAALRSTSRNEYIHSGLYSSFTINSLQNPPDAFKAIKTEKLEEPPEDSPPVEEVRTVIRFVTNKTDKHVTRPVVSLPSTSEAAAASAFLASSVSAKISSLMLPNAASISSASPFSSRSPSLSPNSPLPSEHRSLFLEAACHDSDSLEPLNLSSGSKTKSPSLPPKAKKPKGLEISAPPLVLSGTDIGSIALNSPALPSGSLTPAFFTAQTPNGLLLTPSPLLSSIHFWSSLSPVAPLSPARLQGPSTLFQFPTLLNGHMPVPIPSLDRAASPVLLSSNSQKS
# Outline: as §1
# [9] = target: T6, FEV (Homo sapiens, UniProt Q99581 1-238); conditions: protein: recombinant; tags: N-terminal GST; dsDNA, one strand shown
# T6 sequence: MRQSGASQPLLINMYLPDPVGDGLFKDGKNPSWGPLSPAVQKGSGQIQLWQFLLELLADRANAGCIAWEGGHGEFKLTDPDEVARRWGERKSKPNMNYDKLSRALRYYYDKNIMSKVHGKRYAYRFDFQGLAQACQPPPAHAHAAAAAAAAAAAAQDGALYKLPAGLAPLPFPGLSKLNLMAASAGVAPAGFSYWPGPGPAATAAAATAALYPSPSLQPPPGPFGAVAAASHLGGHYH
# Outline: as §1
# [10] = target: ETV5 (Homo sapiens, UniProt P41161 1-510); conditions: protein: recombinant; tags: N-terminal GST; dsDNA, one strand shown
# Sequence of ETV5 (P41161 whole entry): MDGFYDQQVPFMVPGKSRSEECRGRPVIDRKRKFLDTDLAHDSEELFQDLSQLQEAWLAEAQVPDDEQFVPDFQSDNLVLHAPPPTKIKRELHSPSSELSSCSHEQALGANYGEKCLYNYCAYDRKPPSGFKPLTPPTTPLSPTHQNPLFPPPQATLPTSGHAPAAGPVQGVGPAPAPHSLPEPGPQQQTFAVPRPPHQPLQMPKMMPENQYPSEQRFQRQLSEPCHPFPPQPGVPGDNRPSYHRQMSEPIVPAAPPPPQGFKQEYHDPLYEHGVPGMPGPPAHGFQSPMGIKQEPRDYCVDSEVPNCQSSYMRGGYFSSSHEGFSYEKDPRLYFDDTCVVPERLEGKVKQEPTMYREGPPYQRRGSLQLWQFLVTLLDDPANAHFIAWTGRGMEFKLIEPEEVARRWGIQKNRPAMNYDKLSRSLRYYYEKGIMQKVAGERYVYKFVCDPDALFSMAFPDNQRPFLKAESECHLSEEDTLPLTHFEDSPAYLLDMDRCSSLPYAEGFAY
# Outline: as §1
# [11] = target: HSF1 (Homo sapiens, UniProt Q00613 1-529); conditions: protein: recombinant; tags: N-terminal GST; chain copies: 3; dsDNA, one strand shown
# Sequence of HSF1 (Q00613 whole entry): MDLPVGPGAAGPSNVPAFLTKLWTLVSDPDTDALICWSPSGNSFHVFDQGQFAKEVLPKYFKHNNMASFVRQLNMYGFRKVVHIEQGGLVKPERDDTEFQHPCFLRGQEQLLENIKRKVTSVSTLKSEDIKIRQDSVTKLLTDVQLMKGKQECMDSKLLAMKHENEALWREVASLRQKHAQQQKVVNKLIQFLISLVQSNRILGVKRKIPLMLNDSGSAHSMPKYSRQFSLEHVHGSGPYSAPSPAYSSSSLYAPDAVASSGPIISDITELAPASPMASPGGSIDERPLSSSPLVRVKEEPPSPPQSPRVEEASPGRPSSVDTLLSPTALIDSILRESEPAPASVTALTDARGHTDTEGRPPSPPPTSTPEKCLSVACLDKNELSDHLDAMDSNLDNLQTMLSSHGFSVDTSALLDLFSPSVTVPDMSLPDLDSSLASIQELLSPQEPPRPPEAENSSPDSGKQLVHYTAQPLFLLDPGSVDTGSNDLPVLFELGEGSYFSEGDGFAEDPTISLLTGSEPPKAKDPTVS
# Outline: as §1
# [12] = target: T7, SPIC (Homo sapiens, UniProt Q8N5J4 1-248); conditions: protein: recombinant; tags: N-terminal GST; dsDNA, one strand shown
# T7 sequence: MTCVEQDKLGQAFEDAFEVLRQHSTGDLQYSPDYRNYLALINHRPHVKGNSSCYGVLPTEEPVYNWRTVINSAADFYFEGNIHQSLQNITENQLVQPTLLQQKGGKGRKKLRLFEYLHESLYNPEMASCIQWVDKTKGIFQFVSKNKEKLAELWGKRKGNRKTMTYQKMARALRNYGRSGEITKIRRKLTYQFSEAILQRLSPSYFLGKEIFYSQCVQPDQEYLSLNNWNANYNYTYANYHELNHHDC
# Outline: as §1
# [13] = target: ELF4 (Homo sapiens, UniProt Q99607 1-663); conditions: protein: recombinant; tags: N-terminal GST; dsDNA, one strand shown
# Sequence of ELF4 (Q99607 whole entry): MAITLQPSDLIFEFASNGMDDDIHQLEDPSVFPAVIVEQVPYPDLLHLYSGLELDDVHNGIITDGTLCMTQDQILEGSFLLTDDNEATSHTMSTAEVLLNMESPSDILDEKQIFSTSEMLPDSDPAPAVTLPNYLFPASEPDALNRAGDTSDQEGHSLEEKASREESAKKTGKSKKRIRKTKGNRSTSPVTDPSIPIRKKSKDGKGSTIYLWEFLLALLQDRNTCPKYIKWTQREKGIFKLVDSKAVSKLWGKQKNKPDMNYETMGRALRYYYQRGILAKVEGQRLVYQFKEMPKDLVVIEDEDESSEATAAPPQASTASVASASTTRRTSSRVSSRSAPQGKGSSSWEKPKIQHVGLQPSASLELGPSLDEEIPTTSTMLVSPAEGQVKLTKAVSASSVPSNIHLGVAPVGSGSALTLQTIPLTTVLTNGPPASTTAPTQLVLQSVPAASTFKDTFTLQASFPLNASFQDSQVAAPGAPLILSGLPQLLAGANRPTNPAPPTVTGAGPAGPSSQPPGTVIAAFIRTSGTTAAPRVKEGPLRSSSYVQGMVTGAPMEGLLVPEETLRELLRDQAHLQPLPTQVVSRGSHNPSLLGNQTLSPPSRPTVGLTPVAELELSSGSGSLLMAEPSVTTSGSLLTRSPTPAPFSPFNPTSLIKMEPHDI
# Outline: as §1
# [14] = target: T8, ELK4 (Homo sapiens, UniProt P28324-2 1-405); conditions: protein: recombinant; tags: N-terminal GST; dsDNA, one strand shown
# T8 sequence: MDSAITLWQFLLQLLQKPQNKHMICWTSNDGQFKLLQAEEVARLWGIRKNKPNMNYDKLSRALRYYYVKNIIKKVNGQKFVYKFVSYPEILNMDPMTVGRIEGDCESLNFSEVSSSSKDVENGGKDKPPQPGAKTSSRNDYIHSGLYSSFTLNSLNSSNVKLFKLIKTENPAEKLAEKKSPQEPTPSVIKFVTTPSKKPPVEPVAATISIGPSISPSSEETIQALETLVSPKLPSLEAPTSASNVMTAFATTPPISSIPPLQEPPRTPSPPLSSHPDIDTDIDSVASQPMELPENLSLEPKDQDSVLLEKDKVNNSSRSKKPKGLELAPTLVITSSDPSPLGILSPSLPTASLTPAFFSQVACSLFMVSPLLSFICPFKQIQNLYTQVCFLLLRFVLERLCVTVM
# Outline: as §1
# [15] = target: T9, ETV2 (Homo sapiens, UniProt O00321 1-342); conditions: protein: recombinant; tags: N-terminal GST; dsDNA, one strand shown
# T9 sequence: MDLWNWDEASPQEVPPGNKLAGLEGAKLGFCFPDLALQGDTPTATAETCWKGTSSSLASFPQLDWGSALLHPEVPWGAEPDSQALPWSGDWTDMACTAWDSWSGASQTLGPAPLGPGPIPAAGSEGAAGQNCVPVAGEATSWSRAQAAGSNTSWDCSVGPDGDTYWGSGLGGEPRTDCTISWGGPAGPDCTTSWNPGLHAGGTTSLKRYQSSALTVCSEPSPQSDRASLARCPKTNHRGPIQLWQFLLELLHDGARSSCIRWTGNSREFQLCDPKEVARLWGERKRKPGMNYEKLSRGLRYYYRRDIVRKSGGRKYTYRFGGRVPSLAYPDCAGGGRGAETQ
# Outline: as §1
# [16] = target: T10, ELF3 (Homo sapiens, UniProt P78545 1-371); conditions: protein: recombinant; tags: N-terminal GST; dsDNA, one strand shown
# T10 sequence: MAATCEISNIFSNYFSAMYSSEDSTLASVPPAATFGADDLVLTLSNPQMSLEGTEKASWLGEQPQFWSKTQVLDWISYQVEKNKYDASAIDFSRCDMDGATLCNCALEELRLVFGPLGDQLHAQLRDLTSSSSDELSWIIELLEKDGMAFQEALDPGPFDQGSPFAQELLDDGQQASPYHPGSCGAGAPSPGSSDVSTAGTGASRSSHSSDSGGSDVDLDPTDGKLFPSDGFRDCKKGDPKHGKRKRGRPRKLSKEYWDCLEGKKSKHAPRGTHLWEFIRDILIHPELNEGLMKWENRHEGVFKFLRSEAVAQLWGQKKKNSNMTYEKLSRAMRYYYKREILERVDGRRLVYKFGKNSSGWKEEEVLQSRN
# Outline: as §1
# [17] = target: ETV1 (Homo sapiens, UniProt P50549 1-477); conditions: protein: recombinant; tags: N-terminal GST; dsDNA, one strand shown
# Sequence of ETV1 (P50549 whole entry): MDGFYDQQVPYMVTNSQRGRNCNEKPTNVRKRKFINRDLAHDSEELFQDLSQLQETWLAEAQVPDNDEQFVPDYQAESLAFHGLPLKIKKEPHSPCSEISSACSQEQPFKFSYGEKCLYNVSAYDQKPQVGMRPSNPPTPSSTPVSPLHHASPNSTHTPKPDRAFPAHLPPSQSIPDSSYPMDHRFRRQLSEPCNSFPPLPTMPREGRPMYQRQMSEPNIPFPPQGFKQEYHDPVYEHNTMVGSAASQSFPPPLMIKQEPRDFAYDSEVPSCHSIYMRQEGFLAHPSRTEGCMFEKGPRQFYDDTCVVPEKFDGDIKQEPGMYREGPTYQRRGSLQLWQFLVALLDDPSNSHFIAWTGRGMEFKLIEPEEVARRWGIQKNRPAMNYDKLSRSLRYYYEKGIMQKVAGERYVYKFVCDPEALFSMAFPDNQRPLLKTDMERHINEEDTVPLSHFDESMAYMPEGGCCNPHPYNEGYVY
# Outline: as §1
sequence,measurement,setting,value
GTTCCA,binding signal,[1],"1.12 fold enrichment (6-mer frequency, TF over GST control)"
same,binding signal,[2],"1.03 fold enrichment (6-mer frequency, TF over GST control)"
same,binding signal,[3],"1.01 fold enrichment (6-mer frequency, TF over GST control)"
same,binding signal,[4],"1.11 fold enrichment (6-mer frequency, TF over GST control)"
same,binding signal,[5],"1 fold enrichment (6-mer frequency, TF over GST control)"
same,binding signal,[6],"1.03 fold enrichment (6-mer frequency, TF over GST control)"
same,binding signal,[7],"1.1 fold enrichment (6-mer frequency, TF over GST control)"
same,binding signal,[8],"1.08 fold enrichment (6-mer frequency, TF over GST control)"
same,binding signal,[9],"1.01 fold enrichment (6-mer frequency, TF over GST control)"
same,binding signal,[10],"1.05 fold enrichment (6-mer frequency, TF over GST control)"
same,binding signal,[11],"1.79 fold enrichment (6-mer frequency, TF over GST control)"
same,binding signal,[12],"1.21 fold enrichment (6-mer frequency, TF over GST control)"
same,binding signal,[13],"1.13 fold enrichment (6-mer frequency, TF over GST control)"
same,binding signal,[14],"1.14 fold enrichment (6-mer frequency, TF over GST control)"
same,binding signal,[15],"1.06 fold enrichment (6-mer frequency, TF over GST control)"
same,binding signal,[16],"1.12 fold enrichment (6-mer frequency, TF over GST control)"
same,binding signal,[17],"1.06 fold enrichment (6-mer frequency, TF over GST control)"
